Bioassay records (PubChem BioAssay)
A selection: hits, their analogues and other compounds. The true share with any hit is near 12%.
Shiga inhibitor: inhibitors of Shiga toxin in Vero cells; inhibition, % at 38.7 µM; 290,000 tested, 9.2% active; AID 2315; Vero cells, Shiga toxin protein synthesis inhibition reporter; in the data active = inhibition mostly above about 28%, no sharp cut-off; inactive = mostly below about 43%
CHX counter: counter-screen hit for Shiga toxin inhibitors, cycloheximide; AID 2314; cell reporter, cycloheximide protein synthesis inhibition counterscreen; 300,000 tested, 12% active; max response, %; in the data active = max response mostly above about 13%, no sharp cut-off; inactive = mostly below about 14%; note: read at 38.3 µM for the half of the compounds with a filed dose
NS1 function inh: blocks influenza NS1 protein function; Potency, µM (highest dose often 46.1 µM); 270,000 tested, 0.4% active; AID 2326; note: actives are rising curves; nearly all actives have a fitted effect of over 50% in size
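OD600 was taken as the measure of yeast growth restored by compound in an NS1-expressing S. cerevisiae strain. Cells had been washed out of glucose medium and diluted 1:100 into galactose -URA medium, pH 6.0.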
SARS PLpro yeast: blocks SARS-CoV papain-like protease in a yeast assay | S. cerevisiae expressing SARS-CoV PLpro, growth rescue | Potency, µM (top dose mostly 32.9 µM), actives largely listed as activators | 330,000 tested, 0.19% active; note: nearly all actives have a fitted effect of over 55% in size
Each line names hits and unclear results; the compound was inactive in the other large screens. Unless noted, calls come from the whole dose curve.

O=C(NCCNC(=O)c1ccco1)c1ccc(F)cc1	none
COc1ccc(C(=O)N2CCOC2CNC(=O)C(=O)NCc2ccco2)cc1 (configuration not stated)	none
c1ccc(CSc2ncnc3sccc23)cc1	Shiga inhibitor 52
CCCCNC(=O)COC(=O)CCC(=O)c1ccc(Cl)cc1	none (no result: NS1 function inh)
CCN(CC)S(=O)(=O)c1ccc(-n2cnc3cc(C)c(C)cc32)nc1	none
CCc1nc(-c2ccc(-c3ccc(OC)cc3)nc2OC)no1	Shiga inhibitor active, CHX counter 40
CCn1c(-c2cccnc2Cl)nc2cc(Cl)c(Cl)cc21	Shiga inhibitor 78.4, CHX counter 40.1
Cc1ccc(NC(=O)c2cccs2)cc1NC(=O)c1ccccc1Cl	none
OCC1(C2=NOC(O)(C(F)(F)F)C2)CCCCC1 (configuration not stated)	NS1 function inh inconclusive
O=C(CNC(=O)[C@@H]1Cc2ccccc2CN1)Nc1ccc2c(c1)OCCO2	Shiga inhibitor 60, CHX counter 37
COc1ccc(-n2c(C)cc(C(=O)CCl)c2C)cc1	none
Cn1cc(CNCc2ccccc2OCC(O)CN2CCc3ccccc3C2)cn1 (configuration not stated)	none
CCc1ccccc1NC(=O)CNC(=O)c1ccc(OCc2cn3ccccc3n2)cc1	none (no result: Shiga inhibitor, CHX counter, NS1 function inh)
COc1ccc(-c2c(C)nc3c(-c4ccc(F)cc4)cnn3c2N)cc1	Shiga inhibitor 53, CHX counter 66
CC(C)Oc1ccc(CNC(=O)CCCN2C(=O)C(c3ccccc3)Oc3cccnc32)cc1 (configuration not stated)	none
CC(=O)Oc1oc(-c2ccccc2)nc1/C=N/c1ccccn1	Shiga inhibitor 87, CHX counter 47
CCOc1ccc(NC(=O)CN(C)C(=O)c2ccccc2SCc2c(C)noc2C)cc1OCC	none (no result: Shiga inhibitor, CHX counter, NS1 function inh)
Cc1ccc(Nc2nc(N)nc(CSC(=S)N3CCN(c4ccccc4)CC3)n2)cc1	NS1 function inh inconclusive
Cc1ccc(/C=N/NC(=O)c2cc(C)oc2C)o1	CHX counter 15
COc1ccc(-c2csc(Nc3cccc(C)n3)n2)cc1C	Shiga inhibitor 79, CHX counter 56
Nc1c(C(=O)Nc2ccccc2)sc2nc(-c3ccco3)ccc12	Shiga inhibitor 95, CHX counter 27
O=C(NCC1COc2ccccc2O1)c1ccccc1 (configuration not stated)	Shiga inhibitor 103, CHX counter 50
CC(C)C(NC(=O)c1ccc(F)cc1)C(=O)NC1(C)CCS(=O)(=O)C1 (configuration not stated)	none (no result: Shiga inhibitor, CHX counter, NS1 function inh)
Cc1ccccc1C(=O)O/N=C(\N)c1cccc([N+](=O)[O-])c1	Shiga inhibitor 99, CHX counter 65
O=C(NC1CC1)c1ccc(-n2cccc2)cc1	CHX counter 62 (no result: NS1 function inh)
COC(=O)c1cc(OC(=O)CCc2ccc(OC)c(OC)c2)cc(C(=O)OC)c1	none
Cc1ccc(NC(=O)c2ccc(COc3ccccc3)o2)nc1	Shiga inhibitor 54.6, CHX counter 26.2
CC(C)Cc1cc(C(=O)Nc2cccc(O)c2)no1	none
CC(C)C(NC(=O)C1CCCCC1)C(=O)Nc1ccc2c(c1)OCCO2 (configuration not stated)	Shiga inhibitor active, CHX counter 63, NS1 function inh inconclusive
O=C(N/N=C/c1cc(Br)ccc1O)c1cccc(N2CCCC2=O)c1	NS1 function inh inconclusive
CNC(=S)N1N=C(c2ccc(C)cc2)CC1c1ccc(Br)cc1 (configuration not stated)	none
O=C1CCC(c2ccccc2)=NN1	none (no result: NS1 function inh)
CC1(C(=O)NCCN2CCOCC2)C=CC2(CCCCC2)N1C(=O)c1ccccc1 (configuration not stated)	CHX counter 26
Cc1sc(NC(=O)c2cccs2)c(C(N)=O)c1C	CHX counter 40
O=[N+]([O-])c1ccc(CN2CCN(c3nc4ccccc4s3)CC2)cc1	CHX counter 11.5
CC1CCN(C2=C(NS(=O)(=O)c3ccc(Br)cc3)C(=O)c3ccccc3C2=O)CC1	Shiga inhibitor 38.1, CHX counter 32.0
c1ccc(N/N=C(\Cc2nc3ccccc3[nH]2)c2ccccc2)cc1	Shiga inhibitor 48, CHX counter 52
O=C(Nc1ccccc1-c1ccccc1)c1cnccn1	CHX counter 14
CCC(C)C(=O)N1CCCC(c2nc(-c3cccs3)no2)C1 (configuration not stated)	Shiga inhibitor 101, CHX counter 31
CCOC(=O)c1cc2c(C)n(-c3ccc(OCC)cc3)c(C)c2ccc1=O	CHX counter 16
COc1cc(C(=O)COC(=O)c2ccco2)cc(OC)c1OC	none (no result: Shiga inhibitor, CHX counter, NS1 function inh)
O=S1(=O)N=C(Nc2ccc(O)c(CN3CCCCC3)c2)c2ccccc21	none
O=C(NC1CCCCC1)C(=S)N1CCCC1	none
CCO[C@H]1OC(C(=O)NC2CC2)=C[C@@H](c2csc3ccccc23)[C@@H]1CCCO	none
CC(=O)Nc1ccc(Nc2cc(C)nc3c(-c4ccccc4)cnn23)cc1	Shiga inhibitor 71, CHX counter 34
CCn1cc(C2=NC(CC(C)C)CO2)c2ccccc21 (configuration not stated)	CHX counter 22
N/C(=N\OC(=O)CCC1CCCC1)c1ccccn1	Shiga inhibitor 65, CHX counter 52
Cc1cc(N2CCOCC2)nc2ccc(NC(=O)CCC(=O)N3CCN(c4cccc(C(F)(F)F)c4)CC3)cc12	Shiga inhibitor 66.7, CHX counter 27.8
O=C(Nc1ccc2ncccc2c1)Nc1ccc2ncccc2c1	Shiga inhibitor 47, CHX counter 19
COc1ccc(CCc2nnc(CCC(=O)N(C)Cc3ccncc3C)o2)cc1	Shiga inhibitor 70.0, CHX counter 22.2
CC1CCN(c2nc3ccc(C(=O)NCCCN4CCCCC4C)cc3s2)CC1 (configuration not stated)	Shiga inhibitor 34, CHX counter 29
O=C(c1ccc(OC2CCN(C/C=C/c3ccc(F)cc3)CC2)cc1)N1CCCC1	none
COC(=O)CC1=C(C(=O)OC)[C@@H](c2ccccc2[N+](=O)[O-])C(C#N)=C(N)O1	none
O=C(O)c1ccc(/C=N\N=C2c3ccccc3-c3ccccc32)cc1	none (no result: Shiga inhibitor, CHX counter, SARS PLpro yeast)
O=C(Cn1cc([N+](=O)[O-])cn1)N1CCCc2ccccc21	Shiga inhibitor 52.6 (no result: NS1 function inh)
CCCCOc1ccc(C(=O)NCCc2ccccc2)cc1	Shiga inhibitor 91, CHX counter 42, SARS PLpro yeast inconclusive
Nc1c(-c2ccc(Cl)cc2)cnc2c(-c3ccc(F)cc3)cnn12	Shiga inhibitor 88, CHX counter 34
O=C(COC(=O)c1ccc2c(c1)OCCO2)Nc1ccc(F)cc1F	none (no result: Shiga inhibitor, CHX counter, NS1 function inh)
Fc1ccccc1NC(=S)Nc1ccc(CN2CCOCC2)cc1	Shiga inhibitor 66.2, CHX counter 22.8 (no result: NS1 function inh)
Clc1ccc(OCc2nc(-c3ccccn3)no2)c(Br)c1	Shiga inhibitor 66, CHX counter 42
N#Cc1ccncc1Sc1ccc(Cl)cc1	none
O=C(NCCCN1CCC(Cc2ccccc2)CC1)c1ccc2nc(N3CCOCC3)sc2c1	none
CCCC(=O)N1CCCC(c2nc(-c3cccs3)no2)C1 (configuration not stated)	Shiga inhibitor 86, CHX counter 21
C/C(=N\NC(=O)c1ccncc1)c1cc2ccccc2o1	none
CC1(C)CC(=O)C2=C(C1)Nc1ccccc1NC2c1nc2ccccc2[nH]1 (configuration not stated)	Shiga inhibitor 118.3, CHX counter 42.0
COc1ccc(C(=S)N2CCN(c3ccccc3C)CC2)cc1	none
COc1ccc(S(=O)(=O)NCC(=O)N(CC(=O)NCC2CCCO2)Cc2ccccc2)cc1 (configuration not stated)	none
CSCCNC(=O)Nc1c(-c2c(Cl)cccc2Cl)noc1C	none
COc1ccc(C(=O)NCc2ccncc2)cc1S(=O)(=O)NCc1ccc(Cl)cc1	none (no result: Shiga inhibitor, CHX counter, NS1 function inh)
CC1CCN(C(=S)c2ccc([N+](=O)[O-])cc2)CC1	none
O=C(NCC1CCCO1)C1CC(=O)N(c2ccccc2)C1 (configuration not stated)	none
